Screening data from PubChem BioAssay.
HP1b chromo inh = inhibitors of HP1-beta chromodomain binding to methylated histone tails; AlphaScreen HP1-beta / biotin-H3K9me3 peptide binding; Potency, µM (top dose mostly 114 µM), without a hit: at the top dose activity change, negative = inhibition, most hits filed as inhibitors; 390,000 tested, 0.56% active; also: potency is read from the fitted curve at half-maximal effect; nearly all actives have a fitted effect of over 70% in size
Target sequence (P83916 whole entry, looked up): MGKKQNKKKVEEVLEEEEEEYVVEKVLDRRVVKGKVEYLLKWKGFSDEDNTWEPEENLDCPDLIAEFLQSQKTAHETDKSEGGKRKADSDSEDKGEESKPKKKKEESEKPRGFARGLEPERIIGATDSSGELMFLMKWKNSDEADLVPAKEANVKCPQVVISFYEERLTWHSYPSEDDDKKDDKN
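AlphaScreen: HP1-beta (50 nM) preformed 30 min with biotin-H3(1-18)K9me3 peptide (50 nM) in PBS pH 7.4, 0.01% Tween-20. Compound added for 30 min at RT, then streptavidin donor/nickel chelate acceptor beads (10 ug/mL) for 30 min.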
JMJD2A Tudor inh = inhibitors of human JMJD2A Tudor domain | Potency, µM (top dose mostly 114 µM), for inactives: top-dose activity change, negative = inhibition, most hits filed as inhibitors | AID 504339 | 390,000 tested, 4.4% active | O75164 | AlphaScreen JMJD2A-Tudor / H3K4me3 peptide binding; also: potency is read from the fitted curve at half-maximal effect; % is scaled to controls: 0 for no effect and ±100 for the full control effect; nearly all actives have a fitted effect of over 50% in size
PI5P4Ka inh = PI5P4K alpha (human) kinase inhibition | P48426 | 330,000 tested, 1.2% active | max response, % | PI5P4Kalpha enzyme, ADP-Glo luminescence, 60 min; hits give low values | AID 652105; active = max response of -50% or lower; inconclusive = between -30% and -50%; inactive = -30% or higher; also: value at the top dose of about 77 µM; % is scaled to controls: 0 for no effect and ±100 for the full control effect
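Controls without substrate or without enzyme flank wells where PI5P4Kalpha converts substrate using 5 microM ATP (final). Incubation lasts 60 minutes at room temperature; ADP formed is read by ADP-Glo luminescence.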
BAZ2B inh = BAZ2B (human) inhibition | AlphaScreen BAZ2B-H3K14Ac peptide displacement | Potency, µM (highest dose often 114 µM), for inactives: at the highest dose activity change, negative = inhibition, usual class: inhibitors | 360,000 tested, 4.4% active | AID 504333; also: potency is read from the fitted curve at half-maximal effect; % is scaled to controls: 0 for no effect and ±100 for the full control effect; nearly all actives have a fitted effect of over 60% in size
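Inhibition is scored as reduced AlphaScreen emission. The BAZ2B/b-H3(5-23)K14Ac complex (50 nM each) in PBS pH 7.4, 0.01% Tween-20 meets compound (up to 110 uM) for 30 min at RT before bead addition.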
PLK1 PBD inh = inhibitors of human PLK1 polo-box domain binding. AID 720504. Plk1 PBD binding of FITC phosphopeptide, fluorescence polarization. Potency, µM, for inactives: max response, negative = inhibition, most hits filed as inhibitors. P53350. 360,000 tested, 2.8% active; also: potency is read from the fitted curve at half-maximal effect; series mostly up to about 57 µM; % is scaled to controls: 0 for no effect and ±100 for the full control effect; nearly all actives have a fitted effect of over 65% in size
G9a block = inhibitors of human histone lysine methyltransferase G9a; AID 504332; Q96KQ7; Potency, µM (highest dose often 102 µM), for the others: at the highest dose activity, negative = inhibition, usual class: inhibitors; 350,000 tested, 8.8% active; G9a H3K9 monomethylation, AlphaScreen, 2 h; also: potency is read from the fitted curve at half-maximal effect; % is scaled to controls: 0 for no effect and ±100 for the full control effect; nearly all actives have a fitted effect of over 75% in size
Target sequence (Q96KQ7 913-1193 limits assumed): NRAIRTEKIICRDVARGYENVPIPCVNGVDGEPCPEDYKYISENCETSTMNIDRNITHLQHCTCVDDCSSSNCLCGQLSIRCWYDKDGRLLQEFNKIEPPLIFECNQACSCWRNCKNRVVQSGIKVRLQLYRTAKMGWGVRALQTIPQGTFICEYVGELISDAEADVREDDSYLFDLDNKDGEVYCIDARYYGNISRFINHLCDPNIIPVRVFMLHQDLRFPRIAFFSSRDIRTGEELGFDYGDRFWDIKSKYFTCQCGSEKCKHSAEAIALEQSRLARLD
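Readings reflect AlphaScreen signal from monomethyl-H3K9 antibody detection. HMT at 20 nM; substrate b-H3K9 500 nM; cofactor SAM 20 uM; 2 h RT reaction; compounds tested as titrations in qHTS with 15 min preincubation.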
* = called active by the depositor; ? = inconclusive; . = no result given; [ ] = remark or other dose. Sampled rows, rich in hits. Any-hit rate of the full collection: about 12%. Unless noted, calls follow the shape of the dose curve; as a rule, active = well fitted curve in the direction sought with a large enough effect; inconclusive = small, poorly fitted or top-dose-only effect, or another doubt; inactive = no such curve, though single readings can be large; an effect the other way counts as inactive or inconclusive.

SMILES	HP1b chromo inh	JMJD2A Tudor inh	PI5P4Ka inh	BAZ2B inh	PLK1 PBD inh	G9a block
Cc1cc(-c2n[nH]c(=S)n2/N=C/C=C/c2ccccc2)n[nH]1	?	10µM*	-14.1	?	-16.3%	1.41µM*
CCC(=O)N1c2ccccc2CC1C(=O)NCCCN1CCN(c2cc(C)ccc2C)CC1 (centres undefined)	55.2%	-29.1%	.	-21.6%	.	9.9%[59 µM]
CC1CCN(Cc2ccc(NC(=O)CC3Oc4ccccc4NC3=O)cc2)CC1 (centres undefined)	34.4%	-26.9%	-1.9	8.9%	-27.7%	50.1µM*
CC(C)c1ccc(NC(=O)C2CCN(C(=O)[C@@H]3Cc4ccccc4CN3)CC2)cc1	16.0%	-21.4%	5.6	-21.5%	-17.4%	.
CC(C)(C)C(=O)C(Cl)C(=O)Nc1ccccc1 (centres undefined)	52.7%	-1.4%	1.1	-3.2%	10.6µM*	?
O=C(CCN1CCC(c2ccccc2)C1)c1ccccc1 (centres undefined)	30.6%	-23.7%	.	?	?	.
CC(C)C[C@@H](CNCC(=O)[C@H](Cc1ccccc1)NC(=O)c1[nH]cnc1C(=O)N[C@@H](C)CN)NC(=O)c1nc[nH]c1C(=O)N[C@@H](C)C(=O)O	55.5%	79.4µM*	-23.7	.	-22.0%	.
NC(=O)c1ccccc1C[C@H](C(=O)O)N1C(=O)c2ccc(C(=O)O)cc2C1=O	.	-35.9%	.	?	.	5.7%[12.7 µM]
Cn1c(Cl)nc2ccccc21	16.0%	?	-2.3	-3.3%	-2.5%	7.4%[12.7 µM]
O=C(O)CN1C(=O)/C(=C/C=C/c2ccccc2)SC1=S	-11.8%	-34.6%	-2.2	?	?	?
CN(Cc1ccccc1)C(=O)[C@H](Cc1ccc2ccccc2c1)NC(=O)[C@@H]1C[C@@H](O)CN1C(=O)c1cn(C)c2ccccc12	.	.	.	.	.	7.5%[59 µM]
CC(=O)OCC(=O)C1(O)CCC2C3CCC4=CC(=O)CCC4(C)C3(F)C(O)CC21C (centres undefined)	21.0%	-7.5%	-5.1	.	-8.1%	.
CN(C)c1ccc(C(CNC(=O)c2ccccc2)c2c[nH]c3ccccc23)cc1 (centres undefined)	39.8µM*	?	1.6	14.1µM*	?	8.91µM*
C[C@@H]1NC(=O)c2cc([N+](=O)[O-])cc(I)c2NCC[C@@H](C(N)=O)NC(=O)[C@H](CC(N)=O)NC1=O	22.6%	-31.0%	6.1	-33.4%	-8.4%	22.4µM*
CC(C)N1CCc2c(sc(NC(=O)c3ccc(S(=O)(=O)N4CCc5ccccc54)cc3)c2C(N)=O)C1	3.3%	?	?	?	8.4%	17.8µM*
CCOc1ccccc1NC(=O)N1CCN(C)c2ncccc21	20.3%	-26.8%	.	?	.	-3.4%[59 µM]
Cc1nn(-c2ccccc2)c(N2CCCC2)c1/C=N/Nc1ccc(S(=O)(=O)Nc2ccccc2)cc1[N+](=O)[O-]	?	5.01µM*	-11.9	?	-8.2%	?
CC(C)CCn1c(COc2ccccc2)n[nH]c1=S	34.3%	-12.4%	0.2	-19.0%	-3.7%	1.78µM*
CCc1nnc(NC(=O)c2nc(S(=O)(=O)Cc3cccc(C)c3)ncc2Cl)s1	-14.9%[57 µM]	2.82µM*	-27.2	?	26.7µM*	44.7µM*
COc1ccccc1NS(=O)(=O)c1ccc(NN=C2CCCC2)c([N+](=O)[O-])c1	?	20µM*	0.2	?	-13.2%	25.1µM*
S=C1SCCCN1Cc1ccc(Cl)cc1	.	.	6.6	.	-5.3%	.
O=C1C(=O)N(CCCN2CCOCC2)C(c2ccc(Cl)cc2)/C1=C(\O)c1ccc2c(c1)OCCO2 (centres undefined)	11.1%	31.6µM*	-11.7	-27.0%	23.8µM*	39.8µM*
COc1ccc(-n2c(Cc3cccn3C)nnc2SCC(=O)Nc2ccc(F)cc2)cc1	3.2%	-25.7%	-4.4	?	4.2%	35.5µM*
O=C(Nc1ccccc1C(=O)O)c1ccccc1	19.8%	-28.8%	.	?	-1.7%	50.1µM*
O=C(c1cccc(F)c1)N1CCC(N2CCOCC2)CC1	?	7.94µM*	5.7	50.1µM*	-7.5%	?
Cc1cccn2c(CN3CCCC(c4ccccc4)C3)c(C(=O)N3CCOCC3)nc12 (centres undefined)	34.1%	-14.6%	-1.2	2.3%	-5.7%	16.5%
C#CCOCCOCCOCCNc1nc(N2CCOCC2)nc(N2CCN(C(=O)[C@H](Cc3cc4ccccc4[nH]3)n3cc([C@@H](N)Cc4ccc(O)cc4)nn3)CC2)n1	-7.4%	?	-2.4	?	26.7µM*	?
